A selection: hits, their analogues and other compounds. The true share with any hit is near 1.2%.
TRPV1 agonist: activates the human vanilloid receptor TRPV1. TRPV1-expressing cells, Fluo-8 calcium influx, agonist mode. activation, % at 8.33 µM. actives 0.19% (n = 320,000). AID 540275; in the data active = activation above about 80%; inconclusive = between about 30% and that limit; note: 0% is about no effect
Target sequence (Q8NER1 whole entry, looked up): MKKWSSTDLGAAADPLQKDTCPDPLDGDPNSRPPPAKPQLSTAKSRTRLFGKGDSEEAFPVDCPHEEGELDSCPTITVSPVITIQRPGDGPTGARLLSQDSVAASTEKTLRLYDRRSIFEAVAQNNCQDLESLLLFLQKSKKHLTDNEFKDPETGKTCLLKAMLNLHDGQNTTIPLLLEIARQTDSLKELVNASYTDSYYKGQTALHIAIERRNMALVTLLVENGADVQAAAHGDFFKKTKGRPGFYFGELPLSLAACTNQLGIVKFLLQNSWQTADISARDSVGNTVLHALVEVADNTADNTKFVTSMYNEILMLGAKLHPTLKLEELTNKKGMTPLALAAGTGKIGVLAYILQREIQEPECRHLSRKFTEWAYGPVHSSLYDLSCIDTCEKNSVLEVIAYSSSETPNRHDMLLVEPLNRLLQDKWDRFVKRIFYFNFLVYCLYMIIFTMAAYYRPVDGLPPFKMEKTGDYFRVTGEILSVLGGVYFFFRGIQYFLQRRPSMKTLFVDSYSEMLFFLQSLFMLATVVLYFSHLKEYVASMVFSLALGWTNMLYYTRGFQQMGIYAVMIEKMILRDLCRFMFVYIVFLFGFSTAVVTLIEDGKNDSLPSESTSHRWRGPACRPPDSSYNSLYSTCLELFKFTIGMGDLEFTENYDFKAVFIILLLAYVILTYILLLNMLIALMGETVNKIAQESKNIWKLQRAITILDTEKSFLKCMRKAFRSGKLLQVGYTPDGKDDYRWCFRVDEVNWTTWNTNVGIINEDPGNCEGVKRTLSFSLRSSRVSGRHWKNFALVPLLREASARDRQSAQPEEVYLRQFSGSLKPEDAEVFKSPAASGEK
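Cells expressing TRPV1 were dye-loaded with Fluo-8 and read kinetically: 10 s baseline, 3 min after compound (agonist portion), then 2 min after EC20 capsaicin (allosteric enhancer portion). Calcium-bound dye fluorescence at 480/520 nm.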
KCNH2 WT inh: blocks the wildtype human KCNH2 potassium channel | Q12809 | U2OS, BacMam KCNH2, thallium flux FluxOr; stronger effect = lower value | activity change, % at 1.84 µM | actives 0.37% (n = 340,000) | AID 720551;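 active = maximum activity change below -70%; inconclusive = maximum activity change between -70% and -50%; inactive = maximum activity change above -50%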; note: % is set by controls: 0 for no effect and ±100 for the full control effect
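U2OS cells were transduced with wild-type KCNH2 virus (2.03 x 10^8 / mL) for 4 h at room temperature, then cultured overnight at 37 C. Thallium flux was read with FluxOr dye. Rate constants were normalized to DMSO controls.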
KCNH2 3.1 inh: KCNH2 3.1 (human) potassium channel inhibition | U2OS KCNH2 3.1, thallium flux FluxOr; stronger effect = lower value | activity change, % (tested at about 1.8 µM) | actives 0.95% (n = 340,000) | AID 720553;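 active = maximum activity change below -70%; inconclusive = maximum activity change from -70% to -50%; inactive = maximum activity change above -50%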;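 note: thallium influx rate constant from kinetic fluorescence after stimulation buffer; % is set by controls: 0 for no effect and ±100 for the full control effect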
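Thallium flux read-out: FluxOr dye with Red40 quencher in HBSS/HEPES, 45 min at RT. Rate constants from kinetic reads were normalized to positive and negative DMSO controls. Cells: U2OS virally expressing the 3.1 isoform.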
TRPV1 PAM: enhances activation of the human vanilloid receptor TRPV1 | Q8NER1 | potentiation, % at 8.33 µM | actives 0.02% (n = 320,000) | TRPV1-expressing cells, Fluo-8 calcium influx, capsaicin EC20 potentiation; in the data active = potentiation above about 80%; inconclusive = between about 30% and that limit; note: 0% is about no effect
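Fluo-8 calcium influx in TRPV1-expressing cells, kinetic read (ex 480/em 520 nm). Compound added and read 3 min for agonist activity, followed by capsaicin at EC20 final and 2 min further read for enhancement.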
The depositor's hits bear a star; u = inconclusive; x = not tested or not shown.

SMILES	TRPV1 agonist	KCNH2 WT inh	KCNH2 3.1 inh	TRPV1 PAM
Cc1cc(S(=O)(=O)c2ccc(Cl)cc2)nc(S(=O)(=O)c2ccc(Cl)cc2)c1C#N	x	2	-73*	x
COc1ccc(/C=N/NC(=O)c2ccc(Br)cc2)cc1CN1CCOCC1	3	17	-85*	-4
Cc1ncoc1C(=O)Nc1ccc(Oc2ccccc2)cc1	84*	3	-16	-23
CCOC(=O)c1c(S(=O)(=O)NCC(=O)Nc2ccc(OC)cc2)c(C)n(C)c1C	-1	-1	-162*	-3
Cc1c(Cl)cccc1-c1ccc(C(=O)N2CCN(c3ccc([N+](=O)[O-])cc3)CC2)o1	2	-48	-80*	-1
O=C(Nc1cccnc1)c1ccc(COc2ccccc2Cl)o1	27	-10	-2	-7
CC(C)CNC(C(=O)Nc1ccc([N+](=O)[O-])cc1Br)c1ccccc1 (stereo not drawn)	3	5	-3	-7
Cc1ccc(Cl)cc1NC(=S)N/N=C/c1cccc2ccccc12	x	-4	-1	x
CN1CCN(S(=O)(=O)c2cccc(C(=O)N(C)C(c3ccccc3)c3ccccc3)c2)CC1	13	11	-75*	-24
COc1nc(Nc2ccccc2F)nc(OC)n1	2	0	14	-3
O=C(C1CCCN(c2ncnc3c2nc2n3CCCCC2)C1)N1CCN(c2cccc(Cl)c2)CC1 (stereo not drawn)	19	14	-139*	-5
O=C1C2C(C(=O)N1/N=C/c1ccc([N+](=O)[O-])o1)C1C=CC2C12CC2 (stereo not drawn)	5	4	0	-3
FC(F)(F)c1ccncc1-c1nnc(C2CCCCC2)o1	17	-5	-6	-15
COc1ccc(CN(C)CC(O)COC(c2ccccc2)c2ccccc2)c(OC)c1OC (stereo not drawn)	3	u	-86*	-4
O=C(C1CCN(CCCc2ccccc2)CC1)N(CCc1ccccc1)Cc1ccccc1	1	-89*	-110*	0
O=C(CCSc1ccc(Cl)cc1)NCc1ccncc1	86*	2	-5	-24
CCCCN(C(=O)C1CC(=O)N(c2ccc3c(c2)OCCO3)C1)c1c(N)n(CC(C)C)c(=O)[nH]c1=O (stereo not drawn)	2	-152*	-192*	-12
CCOC(=O)[C@H]1[C@H]2COc3ccc(Cl)cc3[C@@H]2N2C(=O)c3cc(F)ccc3NC(=O)[C@@]12C	u	-11	10	-7
CC1CCCC(NC(=O)CN2C(=O)NC(C)(c3cc(F)ccc3F)C2=O)C1C (stereo not drawn)	x	-3	-8	x
CCCCCCCC(=O)N/N=C/c1cccnc1	u	-7	-7	-21
Cc1ccc(-c2nc(NC(=O)c3nn(C)cc3[N+](=O)[O-])sc2C)cc1	3	3	-33	-7
Cc1ccc(NC(=O)c2ncn(CCCN3CCN(Cc4cccc5ccccc45)CC3)n2)cc1C	x	-12	-72*	x
COc1ccc(Cn2nnnc2C(c2cccs2)N2CCN(c3ccc([N+](=O)[O-])cc3)CC2)cc1 (stereo not drawn)	2	u	-99*	-3
OC(COc1ccc(Cl)cc1)CN1CCC(Cc2ccccc2)CC1 (stereo not drawn)	3	-93*	-125*	5
O=[N+]([O-])c1ccc(COc2ccc(CN3CCOCC3)cc2)cc1	x	11	-18	x
SMILES	TRPV1 agonist	KCNH2 WT inh	KCNH2 3.1 inh	TRPV1 PAM
O=C(Nc1cccnc1)c1ccc(COc2cc(Cl)ccc2Cl)o1	u	-104*	42	-10
Cc1ccc(-c2csc(=S)[nH]2)cc1	1	-5	-78*	-4
O=C(CSc1ccc(Cl)cc1)N1CCN(c2ncc(C(F)(F)F)cc2Cl)CC1	u	28	-124*	4
O=C(CCc1nnc(CCCc2ccccc2)o1)NCC(F)(F)F	1	-240*	-182*	u
CCOc1cc(C)ccc1OCc1nnc(SCC(=O)c2cccc([N+](=O)[O-])c2)n1C	2	29	-9	-3
O=C(Nc1ccc2c(c1)Cc1ccccc1-2)c1cc2ccccc2o1	x	-3	-29	x
C/C(=N\N=C\c1ccccc1F)c1nnn(-c2nonc2N)c1C	10	20	-71*	-4
CCCCN1C(=O)c2ccc(C(=O)Nc3cccc(C)c3C)cc2C1=O	u	17	12	-6
CCOC(=O)c1c(NC(=O)COC(=O)CCOc2cc(C)ccc2C)sc(C(=O)N(C)C)c1C	x	2	-35	x
Cc1cccc(NC(=O)CN(C)C(C)C(=O)Nc2ccc(S(=O)(=O)N3CCCC3)cc2)c1C (stereo not drawn)	26	5	1	6
CSc1nc2ccc(NC(=O)CSc3nnc(N)s3)cc2s1	1	-9	-91*	-26
COc1cc([N+](=O)[O-])ccc1NC(=O)NCC1CCN(Cc2ccc(Cl)cc2)CC1	u	-107*	-102*	-32
Cc1ccc(C2=N/C(=C\N3CCCCC3)C(=O)O2)cc1	2	-17	1	-1
N#Cc1ccc(NC(=O)CN2CCN(c3ccccn3)CC2)cc1	1	40	-76*	-3
CS(=O)(=O)c1ccc2nc(NC(=O)CCNC(=O)c3ccc(Cl)cc3)sc2c1	1	-7	9	-6
CC1(CCC(=O)N2CCCC(Nc3ccc(F)cc3)C2)CC1 (stereo not drawn)	u	5	3	-21
COc1ccc(NC(=O)CSc2nc3c(oc4ccccc43)c(=O)n2Cc2ccco2)cc1Cl	5	x	x	8
CCN(CC)CCN(C(=O)c1ccc2c(c1)CCCC2)c1nc2ccc(F)cc2s1	1	26	-14	21
Cc1ccc(NC(=O)c2ccccc2NC(=O)Cc2ccccc2)cc1	u	0	9	1
Cc1cc(C)c2c(=O)n3c(nc2c1)C(Cc1ccc(O)cc1)NC(=O)c1cc2ccccc2cc1-3 (stereo not drawn)	x	-2	1	x
C=CCc1cccc2cc(C(=O)NNC(=O)c3ccncc3)c(=O)oc12	81*	5	14	-10
Oc1cccc(-c2nnc(-c3cccc(O)c3)nn2)c1	x	0	-24	x
C[C@]12c3[nH]c4ccccc4c3CCN1C(=O)C(CC(=O)NCCCn1ccnc1)C[C@@H]2C(=O)N1CCOCC1 (stereo partly drawn)	x	15	7	x
COc1ccccc1/C=C/C=c1\sc2nc(=O)c(Cc3ccccc3)nn2c1=O	5	-140*	-163*	-13
N/C(=N\N=C/c1ccc(F)cc1)N/N=C\c1ccc(F)cc1	-4	7	-73*	-9
SMILES	TRPV1 agonist	KCNH2 WT inh	KCNH2 3.1 inh	TRPV1 PAM
CC(=O)c1cccc(CN2CCC(C(=O)Nc3ccc(Oc4cccnc4)cc3)CC2)c1	5	26	x	-9
Cc1nnc2n(c1=O)C(CS(=O)(=O)c1ccc3ccccc3c1)CS2 (stereo not drawn)	-6	9	22	2
CC(C)C[C@@H](CSc1ccc(Br)cc1)N1CCN(CCc2ccccc2)CCC1=O	11	x	x	13
O=C(NCc1ccccc1)c1ccc(-c2ccc(F)cc2)o1	u	-260*	-3	-10
CC1CCN(CCCCOc2ccc(Cl)cc2)CC1	1	54	-76*	u
Cc1cccc(-c2cc3nc4c(c(N5CCOCC5)n3n2)CCCC4)c1	12	-2	7	25
CCOC(=O)C1=C(C(=O)OCC)N(Cc2ccccc2)CCC1=O	x	-5	2	x
Cc1ccc(Nc2nc(N)nc(CN3CCN(Cc4ccc5c(c4)OCO5)CC3)n2)cc1C	-2	u	-104*	16
